# Measured values from the supplement of paper PMC12282887.
# ± gives the standard deviation of the averaged measurements.
# Columns and labels:
# Experiment in all cases: promoter activity interaction Z-score (Lux/OD deviation from empty-vector control); higher = stronger promoter induction by the compound
# [1] = test system: E. coli BW25113 acrABp lux reporter
# Summary of the method: (§1)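 At 37°C, E. coli BW25113 reporter cultures in 40 µl LB Lennox in 384-well plates were read for OD600 and luminescence every 30 min for 12 h. Windows were 0–8 h for wild type and 1–9 h for deletion strains, and wells under 10% of the median growth value were removed. The score is the Z-transformed residual of growth-normalised luminescence against a control fit.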
# [2] = test system: E. coli BW25113 micFp lux reporter
# Summary of the method: as §1
# [3] = test system: E. coli BW25113 ompFp lux reporter
# Summary of the method: as §1
# [4] = test system: E. coli BW25113 robp lux reporter
# Summary of the method: as §1
# [5] = test system: E. coli BW25113 soxSp lux reporter
# Summary of the method: as §1
# [6] = test system: E. coli BW25113 tolCp lux reporter
# Summary of the method: as §1
# [7] = 21 µg/ml, genetic background: wild type
# [8] = 21 µg/ml, genetic background: ΔmarA
# [9] = 21 µg/ml, genetic background: Δrob
# [10] = 21 µg/ml, genetic background: ΔsoxS
# [11] = 42 µg/ml, genetic background: wild type
# [12] = 42 µg/ml, genetic background: ΔmarA
# [13] = 42 µg/ml, genetic background: Δrob
# [14] = 42 µg/ml, genetic background: ΔsoxS
# [15] = 84.1 µg/ml, genetic background: wild type
# [16] = 84.1 µg/ml, genetic background: ΔmarA
# [17] = 84.1 µg/ml, genetic background: Δrob
# [18] = 84.1 µg/ml, genetic background: ΔsoxS
# [19] = 168.2 µg/ml, genetic background: wild type
# [20] = 168.2 µg/ml, genetic background: ΔmarA
# [21] = 168.2 µg/ml, genetic background: Δrob
# [22] = 168.2 µg/ml, genetic background: ΔsoxS
smiles,measurement,setting,value
COc1ccc2cc3[n+](cc2c1OC)CCc1cc2c(cc1-3)OCO2 [Berberine],promoter activity interaction Z-score,[1]; [7],0.0236 ± 0.072
same,promoter activity interaction Z-score,[1]; [8],-0.475 ± 0.1
same,promoter activity interaction Z-score,[1]; [9],-0.306 ± 0.009
same,promoter activity interaction Z-score,[1]; [10],0.123 ± 0.39
same,promoter activity interaction Z-score,[1]; [11],-0.0191 ± 0.052
same,promoter activity interaction Z-score,[1]; [12],-0.27 ± 0.38
same,promoter activity interaction Z-score,[1]; [13],-0.196 ± 0.1
same,promoter activity interaction Z-score,[1]; [14],0.128 ± 0.55
same,promoter activity interaction Z-score,[1]; [15],-0.175 ± 0.13
same,promoter activity interaction Z-score,[1]; [16],-0.268 ± 0.47
same,promoter activity interaction Z-score,[1]; [17],-0.263 ± 0.31
same,promoter activity interaction Z-score,[1]; [18],0.253 ± 1.1
same,promoter activity interaction Z-score,[1]; [19],-0.0717 ± 0.13
same,promoter activity interaction Z-score,[1]; [20],-1.16 ± 0.13
same,promoter activity interaction Z-score,[1]; [21],-0.157 ± 0.19
same,promoter activity interaction Z-score,[1]; [22],0.745 ± 1.3
same,promoter activity interaction Z-score,[2]; [7],-0.242 ± 0.064
same,promoter activity interaction Z-score,[2]; [8],0.146 ± 0.14
same,promoter activity interaction Z-score,[2]; [9],-0.0671 ± 0.15
same,promoter activity interaction Z-score,[2]; [10],-0.125 ± 0.15
same,promoter activity interaction Z-score,[2]; [11],0.0805 ± 0.15
same,promoter activity interaction Z-score,[2]; [12],0.226 ± 0.014
same,promoter activity interaction Z-score,[2]; [13],0.0807 ± 0.046
same,promoter activity interaction Z-score,[2]; [14],0.68 ± 0.077
same,promoter activity interaction Z-score,[2]; [15],0.36 ± 0.12
same,promoter activity interaction Z-score,[2]; [16],0.426 ± 0.11
same,promoter activity interaction Z-score,[2]; [17],0.14 ± 0.12
same,promoter activity interaction Z-score,[2]; [18],0.7 ± 0.18
same,promoter activity interaction Z-score,[2]; [19],0.445 ± 0.051
same,promoter activity interaction Z-score,[2]; [20],0.425 ± 0.057
same,promoter activity interaction Z-score,[2]; [21],0.095 ± 0.17
same,promoter activity interaction Z-score,[2]; [22],2.075 ± 0.006
same,promoter activity interaction Z-score,[3]; [7],-0.331 ± 0.05
same,promoter activity interaction Z-score,[3]; [8],-0.189 ± 0.11
same,promoter activity interaction Z-score,[3]; [9],-0.392 ± 0.37
same,promoter activity interaction Z-score,[3]; [10],-0.128 ± 0.0057
same,promoter activity interaction Z-score,[3]; [11],-0.202 ± 0.02
same,promoter activity interaction Z-score,[3]; [12],-0.182 ± 0.032
same,promoter activity interaction Z-score,[3]; [13],0.159 ± 0.48
same,promoter activity interaction Z-score,[3]; [14],-0.184 ± 0.26
same,promoter activity interaction Z-score,[3]; [15],-0.592 ± 0.13
same,promoter activity interaction Z-score,[3]; [16],0.181 ± 0.27
same,promoter activity interaction Z-score,[3]; [17],-0.302 ± 0.21
same,promoter activity interaction Z-score,[3]; [18],0.222 ± 0.86
same,promoter activity interaction Z-score,[3]; [19],-0.265 ± 0.1
same,promoter activity interaction Z-score,[3]; [20],-0.655 ± 0.28
same,promoter activity interaction Z-score,[3]; [21],-0.0984 ± 0.32
same,promoter activity interaction Z-score,[3]; [22],0.615 ± 1.2
same,promoter activity interaction Z-score,[4]; [7],-0.384 ± 0.27
same,promoter activity interaction Z-score,[4]; [8],-0.668 ± 0.061
same,promoter activity interaction Z-score,[4]; [9],-0.229 ± 0.035
same,promoter activity interaction Z-score,[4]; [10],1.02 ± 0.67
same,promoter activity interaction Z-score,[4]; [11],-0.378 ± 0.14
same,promoter activity interaction Z-score,[4]; [12],-0.587 ± 0.51
same,promoter activity interaction Z-score,[4]; [13],-0.855 ± 0.25
same,promoter activity interaction Z-score,[4]; [14],-0.0756 ± 0.39
same,promoter activity interaction Z-score,[4]; [15],-0.935 ± 0.66
same,promoter activity interaction Z-score,[4]; [16],-0.613 ± 0.14
same,promoter activity interaction Z-score,[4]; [17],-0.951 ± 0.11
same,promoter activity interaction Z-score,[4]; [18],-0.288 ± 0.24
same,promoter activity interaction Z-score,[4]; [19],-0.906 ± 0.21
same,promoter activity interaction Z-score,[4]; [20],-1.18 ± 0.24
same,promoter activity interaction Z-score,[4]; [21],-0.88 ± 0.11
same,promoter activity interaction Z-score,[4]; [22],-0.247 ± 0.37
same,promoter activity interaction Z-score,[5]; [7],0.0121 ± 0.039
same,promoter activity interaction Z-score,[5]; [8],0.176 ± 0.081
same,promoter activity interaction Z-score,[5]; [9],0.152 ± 0.084
same,promoter activity interaction Z-score,[5]; [10],-0.0133 ± 0.085
same,promoter activity interaction Z-score,[5]; [11],0.0147 ± 0.0098
same,promoter activity interaction Z-score,[5]; [12],0.336 ± 0.2
same,promoter activity interaction Z-score,[5]; [13],0.0622 ± 0.0015
same,promoter activity interaction Z-score,[5]; [14],-0.227 ± 0.048
same,promoter activity interaction Z-score,[5]; [15],-0.148 ± 0.0029
same,promoter activity interaction Z-score,[5]; [16],0.232 ± 0.064
same,promoter activity interaction Z-score,[5]; [17],0.0295 ± 0.037
same,promoter activity interaction Z-score,[5]; [18],-0.359 ± 0.27
same,promoter activity interaction Z-score,[5]; [19],-0.174 ± 0.033
same,promoter activity interaction Z-score,[5]; [20],0.0364 ± 0.046
same,promoter activity interaction Z-score,[5]; [21],-0.0651 ± 0.054
same,promoter activity interaction Z-score,[5]; [22],-0.426 ± 0.38
same,promoter activity interaction Z-score,[6]; [7],0.227 ± 1.2
same,promoter activity interaction Z-score,[6]; [8],0.771 ± 0.18
same,promoter activity interaction Z-score,[6]; [9],-0.361 ± 0.45
same,promoter activity interaction Z-score,[6]; [10],0.909 ± 0.084
same,promoter activity interaction Z-score,[6]; [11],0.235 ± 0.016
same,promoter activity interaction Z-score,[6]; [12],1.1 ± 0.24
same,promoter activity interaction Z-score,[6]; [13],0.305 ± 0.6
same,promoter activity interaction Z-score,[6]; [14],0.638 ± 0.84
same,promoter activity interaction Z-score,[6]; [15],0.735 ± 0.75
same,promoter activity interaction Z-score,[6]; [16],0.534 ± 0.58
